Assay results as given in the supplement of paper PMC6555819.

Each sequence was assayed on VDR:RXRa (NR concentration 270 nM, RXRa partner concentration 90 nM) (assay: PBM binding z-score (relative to random genomic background probes); higher = stronger binding; sequences stand for … in GC…GCGATTGACAGCGTAGAATGAAGG).
Protocol: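 Protein-binding microarray (Agilent 4x180K custom design, double-stranded 60-nt probes: 5' GC cap, 34-nt variable region, 24-nt constant primer region; full probe sequence given). Purified or IVT nuclear receptor:RXRα heterodimers (3:1 NR:RXRα, mostly 270:90 nM) or homodimers were incubated for 1 h in PBS with 2% milk and no ligand, then detected with Alexa488 antibodies. Fluorescence from o1-orientation probes (~5 replicates averaged) was converted to z-scores against 500 random hg19 background probes. Variable regions are seed direct-repeat (DR0–DR5) sites, all their single-nucleotide variants and half-site ablations.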

Row | Sequence | PBM binding z-score
1 | CCTAGCCGGCCAGGGTCACTCAAGCATTTCGCTT | 2.37
2 | ACAGACAGGTGAGTGAAAGTAACTCAGCTGGACG | -0.256
3 | CCTAGCAGGCCAGAGTCACTCAAGCATTTCGCTT | -0.665
4 | CGTACTAGGTCAAGGACAGTGAATCTCCGCACGC | 1.33
5 | ACAGTCAGGTGAGTGAAGGTAACTCAGCTGGACG | -0.663
6 | CCGACTGGGGAAAGGTTACCATAACGCACAGCCA | 0.901
7 | CCTACTGGGCCACGAGAGGTCATTGATTCAGTGA | 4.45
8 | CCTAGCAGGCCAGGGTTACTCAAGCATTTCGCTT | -0.412
9 | CGTCAAAGTTCAACTCAGGTAACGTAAAGCACGC | 4.45
10 | CGAACGAGGGCATGAGTCGATAGCAAATGCCGAT | 0.359
11 | CCGAGTAGGGTATGGGGCATTCAGGCAACGGTGA | -0.217
12 | TAATATAGGTAAACAGGTGAAAGTCCGTAAGTTA | 1.19
13 | AGAACGAGGGCAAAGAGTTGATAGCACGGGTGGC | 4.29
14 | TCATATACGTAATACAGGTGAAAGTCGGCATCTA | 1.29
15 | ACAGACAGGTGAGTGAAGATAACTCAGCTGGACG | -0.413
16 | ATCTTTAGGTAAAAGTTCAGTGAATCCCGAGGAT | 1.43
17 | CCTATTAGTTGACCATAAGGGCAACCGAAGCTCG | 1.22
18 | TTACCAAGGTGAAAGGTCGTTGACGCACGCCTTG | 3.29
19 | CCTCGGAGGACAGAAAGTCAGAGCTGTCCGCTTT | -0.616
20 | TTCCCAAGGTGAAGGTCGTTGATCCCTCTGTAGA | 1.22

Row | Sequence | PBM binding z-score
21 | AGATCGAGGGCAATGAGTTGATAGCACGGGTGGC | 5.15
22 | GGAACTAGGGCATTCGAGTTGATAGCATGGCGAT | 1.23
23 | CCAGACAGGTGAAGGGTAACTCAGTCTGGTACGC | -0.111
24 | ATATGTAGGTTACATCCGGGTCAGTCAGGCTATG | 2.62
25 | CCGAGTCGGTTATGGGGCATTCAGGCAACGGTGA | -0.358
26 | TCGAGTAGGTTAGTCGGGGCATTCAACCAACATA | 2.31
27 | AGATGTAGGTTACATCCGGGTCATTCAGGCTATG | 4
28 | TCTTGTAGATCGAGCAGGTTAAGAAAGCCTGAGT | -0.0222
29 | ATAATGAGGTTATACGTAGATCAGGGAAGAAAGT | 1.95
30 | GCTGCTAGGTGAGGTTGGTCAGCTAACGGGTACG | -0.472
31 | GCTAGTTGGTCAGTAAAAGGTCGCACACCGGTCG | 1.39
32 | AGGCAAAGTTCAGGACGAGGTAACGTAAAGCACG | 2.67
33 | TAGCCTAGGTCATGCGGGCCAGTAAAGTGTCGGC | 2.75
34 | ATCTCTAGGTAACAAATTCAGTGAAAGAGAGGAC | 0.375
35 | CGTCAAAGTTCCAGGTAACGTAACAGAAAGCAGC | -0.14
36 | ATCTCTAGGTAAAGATAGTTCAGTGAATGCAAAT | 0.815
37 | GCTAGTTGGTCAGAAAAAGGTCACACACCGGTCG | 3.77
38 | TTACCAAGGTGAAAGGTCGTTAATGCACGCCTTG | 2.95
39 | CTCGAAAGGACGGTTGAGGTGAGTATACGGATAA | -0.266
40 | GCTTACGGGTCAAAGGTTATAGAATGAATAGAAT | 5.63
